Eight compounds from PubChem BioAssay (NCI) can be followed below.

Compounds without any hit were thinned out: in the full panel of roughly 83,000, 20% have a hit.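 Cell lines were cultured in 96-well plates, exposed to a single compound concentration, and assessed for percent growth 48 hours later.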 Unmarked numbers belong to inactive results. Activity calls are given as the source filed them. Rule for the calls: active = growth percent below 10; inactive = the rest.

Some test systems named below: K-562 leukemia; MALME-3M melanoma; MDA-MB-231 breast; RXF 393 renal; SF-295 CNS; SF-539 CNS; UACC-257 melanoma; M14 melanoma; HCT-15 colon; HT29 colon; SNB-75 CNS; SNB-19 CNS; U251 CNS; PC-3 prostate; SK-MEL-5 melanoma; UACC-62 melanoma; LOX IMVI melanoma; SK-MEL-28 melanoma; SK-MEL-2 melanoma; SF-268 CNS.
Experiment in all cases: NCI-60 one-dose screen, 48 h (100 = growth as untreated, 0 = no growth, -100 = all killed)
Conditions in all cases: 10 µM

For `Fc1ccc(-c2nnc(-c3c(-c4ccc(F)cc4)nc4ccccn34)o2)cc1`, the growth in the experiment on K-562 leukemia is 87.2%; in the experiment on MALME-3M melanoma it was 120%; with MDA-MB-231 breast, 78.9%; with RXF 393 renal, 85.9%; in the experiment with SF-295 CNS, 88.7%; in the experiment with SF-539 CNS, -10.1% (active). Further, the growth in the experiment on UACC-257 melanoma was 85.1%; in the experiment with M14 melanoma it was 116%; in the experiment with HCT-15 colon, 98.5%; with HT29 colon it was 79.2%; in the experiment with SNB-75 CNS, 37.4%; in the experiment with SNB-19 CNS, 92.8%. Moreover, the growth with U251 CNS was 81.2%; in the experiment on PC-3 prostate, 84.6%; in the experiment on SK-MEL-5 melanoma, 80.4%; in the experiment with UACC-62 melanoma, 92.2%; in the experiment on LOX IMVI melanoma it was 65.4%; with SK-MEL-28 melanoma, 85%. Moreover, the growth with SK-MEL-2 melanoma is 120%.

With `Clc1ccc(Nc2ccnc(NCCNc3ccnc4cc(Cl)ccc34)n2)cc1`, the growth in the experiment with K-562 leukemia was -54.6% (active); with MALME-3M melanoma, -83.6% (active); in the experiment on MDA-MB-231 breast it was -20.4% (active); in the experiment with RXF 393 renal, 0.0582% (active); in the experiment with SF-268 CNS, -10.7% (active); in the experiment on SF-295 CNS, -58.9% (active). The growth was -94.5% (active) in the experiment with SF-539 CNS; -86.8% (active) with M14 melanoma; 3.75% (active) in the experiment on HCT-15 colon; -37.4% (active) in the experiment with HT29 colon; 4.36% (active) in the experiment on SNB-75 CNS; 69.6% with SNB-19 CNS. For the same compound, the growth in the experiment on U251 CNS is -48% (active); in the experiment on PC-3 prostate it was 14.7%; in the experiment with SK-MEL-5 melanoma, -100% (active); in the experiment with UACC-62 melanoma, -79.5% (active); in the experiment on LOX IMVI melanoma, -79.5% (active); in the experiment on SK-MEL-28 melanoma it was -100% (active). Also, the growth in the experiment on SK-MEL-2 melanoma was -76.1% (active).

For the compound `COc1ccc(-c2nc3ncccn3c2-c2nnc(-c3ccc(F)cc3)o2)cc1`, the growth in the experiment with K-562 leukemia is 87.7%; with MALME-3M melanoma, 122%; with MDA-MB-231 breast it was 88.9%; with RXF 393 renal, 111%; in the experiment on SF-295 CNS, 97.1%; in the experiment with SF-539 CNS, 94.5%. In addition, the growth with UACC-257 melanoma was 105%; in the experiment with M14 melanoma it was 110%; in the experiment on HCT-15 colon it was 93.8%; in the experiment with HT29 colon, 107%; with SNB-75 CNS it was 94.7%; in the experiment on SNB-19 CNS, 96.9%. For the same compound, the growth is 106% in the experiment on U251 CNS; 92.8% in the experiment on PC-3 prostate; 91.8% in the experiment with SK-MEL-5 melanoma; 91.1% in the experiment with UACC-62 melanoma; 87.7% in the experiment with LOX IMVI melanoma; 99.5% in the experiment on SK-MEL-28 melanoma. The growth in the experiment with SK-MEL-2 melanoma was 111%.

Consider `COc1ccc(-c2nc3ncccn3c2-c2nnc(-c3ccsc3C)o2)cc1`, for which the growth with K-562 leukemia was 92.2%; with MALME-3M melanoma, 80.8%; in the experiment with MDA-MB-231 breast, 80.6%; in the experiment with RXF 393 renal, 82.8%; with SF-295 CNS it was 80.3%; with SF-539 CNS, 86.4%. Besides, the growth in the experiment on UACC-257 melanoma is 78.4%; with M14 melanoma, 107%; in the experiment on HCT-15 colon it was 88.9%; with HT29 colon, 103%; with SNB-75 CNS, 17.5%; in the experiment with SNB-19 CNS, 68.9%. Besides, the growth is 72.4% in the experiment with U251 CNS; 83.6% in the experiment on PC-3 prostate; 81% in the experiment with SK-MEL-5 melanoma; 78.3% in the experiment on UACC-62 melanoma; 88.4% with LOX IMVI melanoma; 78.2% with SK-MEL-28 melanoma. The growth with SK-MEL-2 melanoma was 90.5%.

Consider `NC(=O)CC1(c2ccccc2)CCCCC1`, for which the growth in the experiment on K-562 leukemia is 92.3%; with MALME-3M melanoma, 93.8%; with MDA-MB-231 breast, 105%; in the experiment on RXF 393 renal, 114%; with SF-268 CNS, 98.5%; in the experiment with SF-295 CNS, 103%. Moreover, the growth was 104% in the experiment on SF-539 CNS; 96% in the experiment with M14 melanoma; 101% in the experiment on HCT-15 colon; 104% in the experiment on HT29 colon; 95.3% with SNB-75 CNS; 105% in the experiment on SNB-19 CNS. The growth with U251 CNS was 102%; with PC-3 prostate it was 99.4%; with SK-MEL-5 melanoma, 106%; in the experiment on UACC-62 melanoma, 107%; in the experiment on LOX IMVI melanoma, 96.1%; in the experiment with SK-MEL-28 melanoma, 110%. In addition, the growth with SK-MEL-2 melanoma is 102%.

Consider `CC(C)=CCc1cc(O)cc2c1OC(C=C(C)C)C1=C2C(=O)C2=C(C1=O)S(=O)(=O)CCN2` (configuration not stated), for which the growth in the experiment on K-562 leukemia was 5.77% (active); in the experiment on MALME-3M melanoma, -64.7% (active); in the experiment with MDA-MB-231 breast, 17.5%; in the experiment with RXF 393 renal, 73.3%; with SF-268 CNS it was 2.3% (active); in the experiment on SF-295 CNS, 85.5%. For the same compound, the growth is -19.2% (active) in the experiment on SF-539 CNS; 27.6% with M14 melanoma; 58% in the experiment with HCT-15 colon; 64.8% in the experiment with HT29 colon; 72.2% in the experiment on SNB-75 CNS; 46.2% with SNB-19 CNS. For the same compound, the growth with U251 CNS is -14.3% (active); with PC-3 prostate it was 6.32% (active); in the experiment on SK-MEL-5 melanoma, 16.2%; in the experiment with UACC-62 melanoma it was 9.11% (active); in the experiment with LOX IMVI melanoma, 4.91% (active); with SK-MEL-28 melanoma, 36.8%. Besides, the growth with SK-MEL-2 melanoma was 28.8%.

Regarding `Cc1cc(Cl)nc(N(CCCNc2ccnc3cc(Cl)ccc23)Cc2cccs2)n1`, the growth is -11.7% (active) in the experiment with K-562 leukemia; -30% (active) in the experiment on MALME-3M melanoma; 17.2% in the experiment on MDA-MB-231 breast; 0.398% (active) with RXF 393 renal; 38.6% in the experiment with SF-268 CNS; 13.1% in the experiment with SF-295 CNS. In addition, the growth in the experiment with SF-539 CNS is 3.33% (active); in the experiment with M14 melanoma, -7.28% (active); in the experiment with HCT-15 colon it was 8.59% (active); in the experiment with HT29 colon, 1.59% (active); in the experiment with SNB-75 CNS, 55.6%; with SNB-19 CNS it was 42.9%. The growth with U251 CNS is 8.68% (active); in the experiment with PC-3 prostate it was 10.1%; in the experiment on SK-MEL-5 melanoma, -74.3% (active); in the experiment on UACC-62 melanoma, 10%; in the experiment on LOX IMVI melanoma, -1.18% (active); in the experiment on SK-MEL-28 melanoma it was 16.1%. The growth in the experiment on SK-MEL-2 melanoma was 16.9%.

As to `O=C1/C(=C\c2cn(C(=O)c3ccc(Cl)cc3)c3ccccc23)c2ccccc2N1C(=O)c1ccc(Cl)cc1`, the growth in the experiment on K-562 leukemia was 83.9%; in the experiment on MALME-3M melanoma, 126%; in the experiment on MDA-MB-231 breast it was 81.2%; with RXF 393 renal, 83.3%; in the experiment with SF-268 CNS, 77.6%; with SF-295 CNS, 102%. Besides, the growth in the experiment with SF-539 CNS was 67.3%; in the experiment on M14 melanoma, 79.2%; in the experiment with HCT-15 colon, 65.8%; with HT29 colon, 70.4%; in the experiment with SNB-75 CNS it was 54.4%; with SNB-19 CNS, 98.2%. Moreover, the growth in the experiment with U251 CNS was 74.2%; with PC-3 prostate, 65.7%; in the experiment on SK-MEL-5 melanoma it was 74.9%; in the experiment with UACC-62 melanoma it was 88.9%; in the experiment on LOX IMVI melanoma it was 67.2%; in the experiment on SK-MEL-28 melanoma, 103%. Also, the growth in the experiment with SK-MEL-2 melanoma was 49.8%.
